From the supplement of paper PMC12067926 come the findings set out here.

The test system of the assay is Bacillus 1 (Bacillus foraminis). Briefly: relative growth (AUC of 72 h growth curve relative to DMSO control, dAUC) (ratio); higher = more growth (less inhibition), active = hit call of the paper. Particulars: 20 µM;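 active = growth AUC significantly below the DMSO wells by Dunnett test; inactive = the rest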. The method, then:
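Environmental bacterial isolates (Iceland stream sediment and Silwood Park soil) and whole stream-sediment communities were grown in LB from a 1:100 dilution with each pesticide at 20 µM (1% DMSO). A600 was read hourly for 72 h and the area under a spline-fitted growth curve (AUC) was computed. dAUC is the mean AUC of 3 biological replicates divided by the mean AUC of the DMSO controls. Significance was tested by Dunnett's test against the DMSO control.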
In the case of `CCCCCCCCCCCCNC(=N)N`, the relative growth was 0.691 (active).
The same measure for `Cc1cc(C(F)(C(F)(F)F)C(F)(F)F)ccc1NC(=O)c1cccc(I)c1C(=O)NC(C)(C)CS(C)(=O)=O`: 1.16 (inactive); for `CC1(C)C(C=C(Cl)Cl)C1C(=O)OCc1cccc(Oc2ccccc2)c1` (stereo not given): 1.06 (inactive).
For `Cc1ccc(/N=C/N(C)/C=N/c2ccc(C)cc2C)c(C)c1`, the relative growth is 1.01 (inactive).
With `Cc1cccc2sc3nncn3c12`, the relative growth is 1.03 (inactive).
As to `CN(C)C(CSS(=O)(=O)O)CSS(=O)(=O)O`, the relative growth was 1.07 (inactive).
The same measure for `CCC(C)(C)C(=O)OC1=C(c2ccc(Cl)cc2Cl)C(=O)OC12CCCCC2`: 0.975 (inactive).
The same measure for `O=C(O)COc1ccc(Cl)cc1Cl`: 1.09 (inactive); for `COP(=S)(OC)SCN1C(=O)c2ccccc2C1=O`: 1.04 (inactive).
The same measure for `CCC(CC)Nc1c([N+](=O)[O-])cc(C)c(C)c1[N+](=O)[O-]`: 0.931 (inactive); for `CCCC1COC(Cn2cncn2)(c2ccc(Cl)cc2Cl)O1` (stereo not given): 0.942 (inactive); for `C#CCN1C(=O)COc2cc(F)c(N3C(=O)C4=C(CCCC4)C3=O)cc21`: 1.14 (inactive).
With `CC1(C)C(C=C(Cl)Cl)C1C(=O)OC(C#N)c1cccc(Oc2ccccc2)c1` (stereo not given), the relative growth is 1.11 (inactive).
The same measure for `CC(C)N(C)S(=O)(=O)NC(=O)c1cc(-n2c(=O)cc(C(F)(F)F)n(C)c2=O)c(F)cc1Cl`: 0.998 (inactive).
`CCCSP(=O)(OCC)Oc1ccc(Br)cc1Cl` (stereo not given): the relative growth was 1.07 (inactive).
Regarding `Nc1c([N+](=O)[O-])ccc(Oc2ccccc2)c1Cl`, the relative growth was 1.02 (inactive).
To `CC1(C)CON(Cc2ccccc2Cl)C1=O` belongs 1.03 (inactive); to `CSc1nc(NC(C)C)nc(NC(C)C)n1`, 0.945 (inactive); to `O=[N+]([O-])c1cc(C(F)(F)F)c(Cl)c([N+](=O)[O-])c1Nc1ncc(C(F)(F)F)cc1Cl`, 0.0375 (active).
The same measure for `OC(Cc1ccccc1Cl)(Cn1nc[nH]c1=S)C1(Cl)CC1` (stereo not given): 0.988 (inactive).
To `CC(Oc1ccc(Oc2ncc(C(F)(F)F)cc2Cl)cc1)C(=O)O` (stereo not given) belongs 1 (inactive).
As for `CC(C)(C)c1ccc(CSc2cnn(C(C)(C)C)c(=O)c2Cl)cc1`, the relative growth was 1.03 (inactive).
The same measure for `Cc1cc(C)nc(Nc2ccccc2)n1`: 1.08 (inactive).
To `CNC(=O)/C=C(\C)OP(=O)(OC)OC` belongs 0.96 (inactive); to `O=C1c2ccccc2C(=O)N1SC(Cl)(Cl)Cl`, 1.12 (inactive); to `CC(C1CC1)C(O)(Cn1cncn1)c1ccc(Cl)cc1` (stereo not given), 1.09 (inactive).
For `Fc1ccc([C@]2(Cn3cncn3)O[C@H]2c2ccccc2Cl)cc1` (racemic), the relative growth was 0.994 (inactive).
Consider `CCOCN(C(=O)CCl)c1c(C)cccc1CC`, for which the relative growth was 1 (inactive).
The same measure for `CS(=O)(=O)c1cc(C(F)(F)F)ccc1C(=O)c1cnoc1C1CC1`: 1.02 (inactive); for `CC(COc1ccc(Oc2ccccc2)cc1)Oc1ccccn1` (stereo not given): 1.07 (inactive).
To `COP(=S)(OC)Oc1ccc(SC)c(C)c1` belongs 0.995 (inactive); to `CS(=O)(=O)NC(=O)c1cc(Oc2ccc(C(F)(F)F)cc2Cl)ccc1[N+](=O)[O-]`, 1.04 (inactive); to `O=C1C2(Cl)C3(Cl)C4(Cl)C(Cl)(Cl)C5(Cl)C3(Cl)C1(Cl)C5(Cl)C24Cl` (stereo not given), 0.959 (inactive).
To `OC(Cn1cncn1)(c1ccc(F)cc1)c1ccccc1F` (stereo not given) belongs 1.07 (inactive).
For the compound `CNC(=O)c1cc(Cl)cc(C)c1NC(=O)c1cc(Br)nn1-c1ncccc1Cl`, the relative growth is 1.01 (inactive).
To `CON(C)C(=O)Nc1ccc(Cl)c(Cl)c1` belongs 1.04 (inactive).
The same measure for `N#CCNC(=O)c1cnccc1C(F)(F)F`: 1.03 (inactive).
The same measure for `CC[C@H](C)C1O[C@]2(C=C[C@@H]1C)C[C@@H]1C[C@@H](C/C=C(\C)[C@@H](O[C@H]3C[C@H](OC)[C@@H](O[C@H]4C[C@H](OC)[C@H](NC)[C@H](C)O4)[C@H](C)O3)[C@@H](C)/C=C/C=C3\CO[C@@H]4[C@H](O)C(C)=C[C@@H](C(=O)O1)[C@]34O)O2` (stereo not given in full): 0.928 (inactive); for `COP(N)(=O)SC` (stereo not given): 0.871 (inactive).
For `CC(C)OC(=O)C(C(=O)OC(C)C)=C1SCCS1`, the relative growth is 1.05 (inactive).
